For seven molecules, growth results are on record in PubChem BioAssay (NCI).

Some test systems named below: DU-145 prostate; K-562 leukemia; MALME-3M melanoma; MDA-MB-231 breast; RXF 393 renal; SF-268 CNS; SF-295 CNS; SF-539 CNS; UACC-257 melanoma; M14 melanoma; HCT-15 colon; HT29 colon; SNB-75 CNS; SNB-19 CNS; U251 CNS; PC-3 prostate; SK-MEL-5 melanoma; UACC-62 melanoma; LOX IMVI melanoma; SK-MEL-28 melanoma.
What all share (assay): NCI-60 one-dose screen, 48 h (100 = growth as untreated, 0 = no growth, -100 = all killed)
Holding throughout (conditions): 10 µM unless noted

Each structure is given as a SMILES string. Compounds without any hit were thinned out: in the full panel of roughly 83,000, 20% have a hit.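 Compound tested at a single concentration for 48 hours in 96-well plates; a percent growth value below 10 was scored as active.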 Unmarked numbers belong to inactive results. Activity calls are given as the source filed them.

For `COC(=O)c1cc2c(=O)[nH]cc3c2c(n1)CCC3`, the growth in the assay with DU-145 prostate is 116%; with K-562 leukemia it was 99.3%; in the assay with MALME-3M melanoma, 99.3%; in the assay with MDA-MB-231 breast it was 106%; in the assay with RXF 393 renal, 100%; in the assay with SF-268 CNS, 100%. Besides, the growth was 112% in the assay on SF-295 CNS; 97.3% with SF-539 CNS; 102% in the assay with UACC-257 melanoma; 104% with M14 melanoma; 113% with HCT-15 colon; 105% in the assay on HT29 colon. Further, the growth in the assay with SNB-75 CNS is 104%; in the assay with SNB-19 CNS it was 96.2%; in the assay on U251 CNS, 103%; with PC-3 prostate, 93.6%; with SK-MEL-5 melanoma it was 104%; in the assay with UACC-62 melanoma it was 107%. In addition, the figures for the growth with LOX IMVI melanoma and in the assay on SK-MEL-28 melanoma were 104% and 105%, respectively.

In the case of `Cc1ccccc1OC(=O)c1cccc(Cl)c1`, the growth was 126% in the assay with DU-145 prostate; 95.4% in the assay on K-562 leukemia; 97.3% in the assay on MALME-3M melanoma; 118% in the assay with MDA-MB-231 breast; 113% in the assay on RXF 393 renal; 101% with SF-268 CNS. Besides, the growth in the assay with SF-295 CNS was 122%; with SF-539 CNS it was 101%; with UACC-257 melanoma, 111%; in the assay on M14 melanoma, 110%; in the assay on HCT-15 colon, 104%; with HT29 colon, 103%. Moreover, the growth in the assay with SNB-75 CNS was 86.2%; in the assay with SNB-19 CNS, 109%; with U251 CNS it was 129%; in the assay on PC-3 prostate, 92.2%; with SK-MEL-5 melanoma, 103%; in the assay with UACC-62 melanoma, 105%. Moreover, the growth in the assay with LOX IMVI melanoma was 98%; in the assay on SK-MEL-28 melanoma it was 113%.

Consider `CC(=O)OC[C@]12CC[C@@H](C(=O)CBr)[C@@H]1[C@H]1CC[C@@H]3[C@@]4(C)CCCNC(C)(C)[C@@H]4CC[C@@]3(C)[C@]1(C)CC2`, for which the growth was -94.7% [100 µM] (active) in the assay with DU-145 prostate; 5.86% [100 µM] (active) in the assay with K-562 leukemia; -75.7% [100 µM] (active) in the assay on MALME-3M melanoma; -71.8% [100 µM] (active) in the assay on MDA-MB-231 breast; -81.9% [100 µM] (active) with RXF 393 renal; -65.5% [100 µM] (active) in the assay on SF-268 CNS. Also, the growth in the assay on SF-295 CNS is -85.4% [100 µM] (active); with SF-539 CNS, -81.4% [100 µM] (active); with UACC-257 melanoma it was -76.6% [100 µM] (active); in the assay with M14 melanoma it was -48.5% [100 µM] (active); in the assay on HCT-15 colon, -74.7% [100 µM] (active); in the assay with HT29 colon it was -81.9% [100 µM] (active). Further, the growth in the assay on SNB-75 CNS was -98.3% [100 µM] (active); in the assay on SNB-19 CNS it was -93.4% [100 µM] (active); in the assay on U251 CNS, -88.6% [100 µM] (active); in the assay with PC-3 prostate, -76.6% [100 µM] (active); in the assay with SK-MEL-5 melanoma, -91.7% [100 µM] (active); in the assay with UACC-62 melanoma, -90.9% [100 µM] (active). Moreover, the growth is -91.6% [100 µM] (active) with LOX IMVI melanoma and -86.7% [100 µM] (active) in the assay with SK-MEL-28 melanoma.

In the case of `CCN(CCO)CCC(=O)c1ccc([N+](=O)[O-])cc1`, the growth is 103% in the assay with DU-145 prostate; 101% in the assay on K-562 leukemia; 102% in the assay with MALME-3M melanoma; 115% in the assay on MDA-MB-231 breast; 106% with RXF 393 renal; 97% in the assay with SF-268 CNS. For the same molecule, the growth in the assay on SF-295 CNS was 103%; in the assay with SF-539 CNS, 105%; with UACC-257 melanoma it was 105%; in the assay with M14 melanoma, 106%; with HCT-15 colon, 101%; with HT29 colon, 105%. Further, the growth in the assay with SNB-75 CNS was 93.2%; with SNB-19 CNS, 117%; in the assay with U251 CNS, 98.1%; with PC-3 prostate it was 103%; in the assay on SK-MEL-5 melanoma, 100%; in the assay on UACC-62 melanoma, 104%. Besides, the growth in the assay with LOX IMVI melanoma was 98.5%; in the assay with SK-MEL-28 melanoma, 117%.

Consider `Cc1cc(-c2ccc(N=Nc3c(S(=O)(=O)O)cc4cc(S(=O)(=O)O)cc(N)c4c3O)c(C)c2)ccc1N=Nc1cc(S(=O)(=O)O)c2ccccc2c1O`, for which the growth with DU-145 prostate was 112%; in the assay with K-562 leukemia, 98%; in the assay with MALME-3M melanoma it was 89%; in the assay with MDA-MB-231 breast, 92.4%; in the assay with RXF 393 renal, 107%; in the assay on SF-268 CNS it was 95.6%. Besides, the growth with SF-295 CNS was 103%; in the assay with SF-539 CNS, 88.4%; in the assay with UACC-257 melanoma, 97.7%; in the assay with M14 melanoma, 101%; in the assay with HCT-15 colon, 104%; in the assay with HT29 colon, 100%. In addition, the growth in the assay on SNB-75 CNS is 98.5%; in the assay with SNB-19 CNS, 94.4%; in the assay with U251 CNS it was 99.5%; in the assay with PC-3 prostate, 96.9%; in the assay on SK-MEL-5 melanoma, 100%; with UACC-62 melanoma it was 93.6%. Also, the growth is 106% in the assay on LOX IMVI melanoma and 107% in the assay with SK-MEL-28 melanoma.

For `CC1(C)CC[C@]2(C(=O)O)CC[C@]3(C)C(=CC[C@@H]4[C@@]5(C)C/C(=C/c6ccco6)C(=O)C(C)(C)[C@@H]5CC[C@]43C)[C@@H]2C1`, the growth with DU-145 prostate was -45% [100 µM] (active); with K-562 leukemia it was 10.5% [100 µM]; with MALME-3M melanoma, -80.7% [100 µM] (active); with MDA-MB-231 breast it was -77.9% [100 µM] (active); in the assay with RXF 393 renal, -68.5% [100 µM] (active); in the assay with SF-268 CNS, -27.2% [100 µM] (active). Also, the growth in the assay on SF-295 CNS was -56.2% [100 µM] (active); in the assay with SF-539 CNS, -83.3% [100 µM] (active); in the assay on UACC-257 melanoma, -23.7% [100 µM] (active); in the assay on M14 melanoma, -31.5% [100 µM] (active); in the assay with HCT-15 colon, -38.6% [100 µM] (active); in the assay on HT29 colon it was -56.7% [100 µM] (active). The growth in the assay with SNB-75 CNS is -15.6% [100 µM] (active); with SNB-19 CNS, -9.61% [100 µM] (active); in the assay on U251 CNS, -36.1% [100 µM] (active); in the assay on PC-3 prostate, -16% [100 µM] (active); in the assay on SK-MEL-5 melanoma it was -75.8% [100 µM] (active); with UACC-62 melanoma, -89.7% [100 µM] (active). Besides, the growth is -95.1% [100 µM] (active) with LOX IMVI melanoma and -79.5% [100 µM] (active) with SK-MEL-28 melanoma.

For `CCNC(=O)N1CCc2c(Cl)c3c(c(OC)c2[C@@H]1[C@H]1OCc2c1ccc(OC)c2OC)OCCO3`, the growth in the assay with DU-145 prostate is 10.9%; with K-562 leukemia, 10.4%; in the assay on MALME-3M melanoma, 29.6%; with MDA-MB-231 breast, 43.2%; in the assay with RXF 393 renal it was -39.8% (active); in the assay with SF-268 CNS, 45.3%. Further, the growth in the assay with SF-295 CNS was 8.12% (active); in the assay on SF-539 CNS, -41.3% (active); in the assay with UACC-257 melanoma it was 55.3%; with M14 melanoma, 1.38% (active); in the assay with HCT-15 colon it was 26.5%; in the assay on HT29 colon it was 13.3%. The growth in the assay with SNB-75 CNS was 1.79% (active); in the assay on SNB-19 CNS, 30.8%; in the assay on U251 CNS it was 26.1%; in the assay on PC-3 prostate, 20.8%; with SK-MEL-5 melanoma it was 11.4%; with UACC-62 melanoma, 22.2%. The growth was 27.5% in the assay with LOX IMVI melanoma and 54.3% in the assay on SK-MEL-28 melanoma.
